Measured values as given in PubChem BioAssay (NCI).
About 79,000 compounds went through this panel and 15% of them were active in at least one assay; those are over-represented in the sample as a whole. Values without a mark were called inactive. Activity calls are given as the source filed them. No stated cut-off is given here; in the data, active means growth inhibition above about 70%; inactive means the rest.

Test: NCI Yeast Anticancer Drug Screen. Data for the mlh1 strain (AID 171);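 further: 0% = growth of vehicle-treated control cultures of the same strain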
Details: S. cerevisiae mlh1 strain growth inhibition, stronger effect = higher value
Method: Growth inhibition of yeast strains with defined genetic alterations is measured as a screen for potential anti-cancer activity. Selected strains with alterations in DNA damage repair or cell cycle control were exposed to compounds and growth inhibition was measured relative to vehicle treated controls. The strain used in this assay is mlh1

Row | SMILES | growth inhibition (at 1.2 µM) [%] | growth inhibition (at 3.7 µM) [%] | growth inhibition (at 11.0 µM) | growth inhibition (at 33.0 µM) | growth inhibition (at 100.0 µM)
1 | COC(=O)c1ccc([N+](=O)[O-])c(O)c1 | -4 | -1 | 7% | 67% | 99% (active)
2 | Cc1ccc(Cl)c2[nH]c(-c3ccccc3)cc(=O)c12 | 0 | -2 | -4% | -2% | 0%
3 | C(CCSC1=NCCN1)CSC1=NCCN1 (tested in a mixture with another compound) | 5 | 20 | 83% (active) | 99% (active) | 98% (active)
4 | O=C([O][Sn]([O]C(=O)c1ccccc1)([c]1ccccc1)[c]1ccccc1)c1ccccc1 | 1 | 14 | 20% | 43% | 86% (active)
5 | CCC(=O)OCCn1c2nc(=O)[nH]c(=O)c-2nc2cc(C)c(C)cc21 | -11 | -6 | -5% | 65% | 86% (active)
6 | CC(=O)OC1CCC2(C)C(=CCC3C4CCC5(OC6CC(C)CN(C(C)=O)C6C5C)C(C)=C4C(=O)C32)C1 (stereo not given) | -17 | -21 | 51% | 96% (active) | 90% (active)
7 | CCCCCCCCCCCCCC[N+](C)(CC(=O)[O-])Cc1ccccc1 (stereo not given) | 2 | 31 | 99% (active) | 99% (active) | 99% (active)
8 | CCN(CC)[P+](c1ccccc1O)(N(CC)CC)N(CC)CC | -60 | -61 | -22% | 30% | 73% (active)
